# USP17 inh: blocks human USP17 ubiquitin-rhodamine cleavage. A8MUK1. purified USP17, Ub-rhodamine cleavage fluorescence, 3 h. inhibition, % at 50 µM. AID 1645855. 6.5% of 47,000 active
# USP10 block: human USP10 deubiquitinase inhibition; 1.1% of 47,000 active; inhibition, % at 20 µM; purified USP10, Ub-rhodamine fluorescence, 60 min
# USP8 block: blocks human USP8 ubiquitin-rhodamine cleavage. AID 1645853. 4.2% of 47,000 active. P40818. purified USP8, Ub-rhodamine cleavage fluorescence, 30 min. inhibition, % at 20 µM
# USP30 inh: inhibitors of human USP30 deubiquitinase; Q70CQ3; purified USP30, Ub-rhodamine cleavage fluorescence; inhibition, % at 25 µM; 5.3% of 47,000 active
# USP28 block: inhibitors of human USP28 deubiquitinase; Q96RU2; purified USP28, Ub-rhodamine cleavage fluorescence, 30 min; inhibition, % at 25 µM; 3% of 47,000 active; AID 1645857
# USP7 block: human USP7 deubiquitinase inhibition | Q93009 | purified USP7, Ub-rhodamine cleavage fluorescence | inhibition, % at 20 µM | 0.3% of 47,000 active
# Target sequence (Q93009 whole entry, looked up): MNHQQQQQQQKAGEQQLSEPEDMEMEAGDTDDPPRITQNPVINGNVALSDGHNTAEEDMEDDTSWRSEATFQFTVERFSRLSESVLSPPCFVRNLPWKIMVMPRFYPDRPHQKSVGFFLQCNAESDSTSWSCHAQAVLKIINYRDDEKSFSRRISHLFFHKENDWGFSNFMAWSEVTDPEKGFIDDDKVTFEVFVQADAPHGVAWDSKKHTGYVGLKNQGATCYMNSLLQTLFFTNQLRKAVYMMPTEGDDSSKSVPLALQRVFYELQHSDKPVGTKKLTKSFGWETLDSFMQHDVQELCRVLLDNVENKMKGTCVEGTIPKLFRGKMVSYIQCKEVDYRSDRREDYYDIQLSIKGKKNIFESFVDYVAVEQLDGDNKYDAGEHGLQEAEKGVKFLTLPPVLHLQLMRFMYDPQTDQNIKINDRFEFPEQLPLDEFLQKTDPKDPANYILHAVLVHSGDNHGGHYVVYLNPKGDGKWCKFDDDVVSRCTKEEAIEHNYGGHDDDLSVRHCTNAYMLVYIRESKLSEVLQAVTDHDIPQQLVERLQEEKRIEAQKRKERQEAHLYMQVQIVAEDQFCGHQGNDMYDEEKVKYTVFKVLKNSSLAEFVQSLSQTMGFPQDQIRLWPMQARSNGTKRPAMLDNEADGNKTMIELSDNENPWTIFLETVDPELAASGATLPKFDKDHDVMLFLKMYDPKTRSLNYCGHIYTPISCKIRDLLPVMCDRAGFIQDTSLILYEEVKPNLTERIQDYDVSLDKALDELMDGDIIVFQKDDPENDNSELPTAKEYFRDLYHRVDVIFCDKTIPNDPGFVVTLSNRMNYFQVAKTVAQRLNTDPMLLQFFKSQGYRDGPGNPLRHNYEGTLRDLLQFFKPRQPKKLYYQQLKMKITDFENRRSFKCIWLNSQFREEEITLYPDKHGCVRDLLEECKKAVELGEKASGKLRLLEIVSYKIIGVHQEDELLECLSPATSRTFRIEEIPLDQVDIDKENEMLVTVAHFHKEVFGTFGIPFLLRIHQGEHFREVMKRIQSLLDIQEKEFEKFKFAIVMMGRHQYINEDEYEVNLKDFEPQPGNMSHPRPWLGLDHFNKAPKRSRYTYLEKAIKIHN
# The depositor's hits bear a star; i = inactive; nt = no result given. A selection: hits, their analogues and other compounds. The true share with any hit is near 13%. Rule as the data show it: active = inhibition above about 30%; inactive = the rest.
SMILES,USP17 inh,USP10 block,USP8 block,USP30 inh,USP28 block,USP7 block
COc1cc2oc(=O)c(CC(=O)N[C@@H](Cc3c[nH]c4ccccc34)C(=O)O)c(C)c2cc1OC,nt,1.5,-4.2,-3.6,-3.1,4.9
COC(=O)CC1CC2=C(C(=O)c3c(O)cccc3C2=O)C(C)O1 (centres undefined),42.0*,-12.9,-46.4,-98.8,39.7*,-132.4
Cc1ccc(CCNC(=O)C2CCCN(c3ncnc4onc(C)c34)C2)cc1 (centres undefined),-6.1,-0.2,17.9,35.6*,4.8,-49.3
O=C(/C=C/c1ccc2c(c1)OCO2)NCCCn1ccnc1,3.2,-0.2,-1.3,27.3,15.6,5.5
Cc1cc2c(cn1)C(=O)c1c(O)cc(O)cc1C2=O,11.3,0.0,-227.6,-215.5,33.5*,-11.3
CCCCCCNc1ncnc2c1sc1nc(-c3ccccc3)c3c(c12)CC(C)(C)OC3,16.4,-0.1,14.2,30.8*,26.5,0.8
O=C(CCCCn1c(=O)[nH]c2ccccc2c1=O)N1CCN(C2CCCCC2)CC1,1.2,-0.9,19.4,6.1,2.2,0.0
COc1ccc2cc3n(c2c1)CC(C)(C(=O)NC1CCCC1)N(Cc1ccc(C)cc1)C3=O (centres undefined),1.3,2.9,11.4,9.0,2.3,9.3
O=S1(=O)NCNc2ccccc21,18.4,4.0,22.9,23.5,2.8,5.7
c1cc(-c2nc3c(c(N4CCOCC4)n2)CCC3)ccn1,2.1,3.0,-8.6,28.1,3.2,7.0
COc1ccc(CC(=O)Nc2nnc(C3CCCO3)s2)cc1OC (centres undefined),4.5,1.7,7.3,5.7,-2.8,0.0
COc1nc2c(c(-c3ccco3)c1C#N)Cc1cc(NC(C)=O)ccc1-2,38.7*,-2.2,65.8*,-128.9,-1.4,-51.9
COC(=O)c1c(OC)cc2c(c1C)Oc1c(Cl)c(O)c(Cl)c(C)c1C(=O)O2,15.9,31.9*,-4.0,30.5*,21.2,7.9
COC(=O)c1ccc(O)c(O)c1,-39.2,4.9,4.4,17.2,0.2,5.1
FC(F)(F)c1cnc(/C=C/Nc2cccc(Oc3ncc(C(F)(F)F)cc3Cl)c2)c(Cl)c1,-5.6,-6.0,74.5*,-84.2,-23.7,0.4
Cc1ccc(C(=O)NCC(=O)Nc2nc3ccccc3[nH]2)c(C)c1,56.5*,4.5,-0.9,-22.3,12.6,-2.8
COCCn1cnc2c1c(=O)n(CC(=O)NCCc1ccc(Cl)cc1)c(=O)n2Cc1ccccc1,7.8,-6.8,3.2,-6.3,3.6,-11.4
CC(C)=CCCC1(C)OC2=C(C(=O)c3cc(O)cc(O)c3C2=O)[C@H]2C=C(C)CC[C@H]21 (some centres undefined),85.7*,-4.5,15.8,-15.7,18.2,-13.8
CCc1noc(Cn2cnc3c4ccccc4n(CC(=O)NC4CCCCC4)c3c2=O)n1,45.9*,17.8,21.9,69.3*,53.1*,-3.7
O=C(CCCn1c(SCC(=O)Nc2cccc(C(F)(F)F)c2)nc2ccccc2c1=O)NCCc1ccccc1,23.6,13.0,-13.2,35.4*,14.0,6.5
CC1(C(=O)NC2CCCC2)Cn2c(ccc2-c2ccco2)C(=O)N1Cc1ccccc1 (centres undefined),29.6,-6.2,56.9*,-234.0,-9.6,-20.9
COc1ccc(C(=O)[C@@H]2[C@H](C(=O)OC(c3ccccc3)c3ccccc3)N3c4ccccc4C=CC3[C@@]23C(=O)Nc2ccccc23)cc1OC (some centres undefined),-122.9,-5.1,-57.7,i,-201.0,-56.7
Cc1cc(=O)c2c(O)oc(O)c3c(O)cc(=O)c1c32,68.3*,-0.1,30.9*,-117.9,9.0,-85.2
CC1[C@@H]2[C@@H](COc3cccnc3)C[C@H](CN1C(=O)c1ccc3c(c1)OCO3)N2C (some centres undefined),0.7,-2.7,-1.0,-6.4,-9.6,0.3
CCn1c(=O)c(CCC(=O)N2CCN(C)CC2)c(C)c2c(C)nn(-c3ccccc3)c21,-15.3,-4.7,0.2,-8.0,-15.7,-1.9
SMILES,USP17 inh,USP10 block,USP8 block,USP30 inh,USP28 block,USP7 block
COC(=O)C(Cc1ccccc1)NC(=O)CSc1nc2ccc(Cl)cc2[nH]1 (centres undefined),6.7,-1.0,42.6*,-24.3,0.4,-17.8
Cc1cccnc1NC(=O)C1(c2ccccc2)CCCC1,-4.7,0.8,-3.9,6.0,-16.2,-0.1
CCOc1ccc(NC(=O)Cn2c(=O)n(CCCCC(=O)NCCc3ccccc3)c(=O)c3ccccc32)cc1,16.8,15.2,18.6,28.1,8.3,5.0
O=C(NNC1=NC2(CCCC2)Cc2ccccc21)c1cccnc1,26.3,4.8,5.5,31.9*,3.9,0.3
O=S(=O)(c1ccc2nc(NC3CCCCC3)cnc2c1)N1CCCCC1,-17.9,-2.7,-19.1,-126.5,-31.7,1.5
CC(C)(C)c1cc(C(=O)N2C[C@@H]3OCC(=O)N(CCc4ccccc4)[C@H]3C2)n[nH]1,0.6,-0.8,1.3,30.9*,-0.1,-5.6
Cc1ccc(CNC(=O)Cn2c(=O)n(-c3ccccc3)c3ncccc32)cc1,50.9*,3.9,33.3*,-6.9,3.8,3.4

# Source: PubChem BioAssay
